Laboratory results published in the supplement of paper PMC6555819.

The sequences below were run on VDR:RXRa (NR concentration 270 nM, RXRa partner concentration 90 nM) (assay: PBM binding z-score (relative to random genomic background probes); higher = stronger binding; sequences stand for … in GC…GCGATTGACAGCGTAGAATGAAGG).
Protocol: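 Protein-binding microarray (Agilent 4x180K custom design, double-stranded 60-nt probes: 5' GC cap, 34-nt variable region, 24-nt constant primer region; full probe sequence given). Purified or IVT nuclear receptor:RXRα heterodimers (3:1 NR:RXRα, mostly 270:90 nM) or homodimers were incubated for 1 h in PBS with 2% milk and no ligand, then detected with Alexa488 antibodies. Fluorescence from o1-orientation probes (~5 replicates averaged) was converted to z-scores against 500 random hg19 background probes. Variable regions are seed direct-repeat (DR0–DR5) sites, all their single-nucleotide variants and half-site ablations.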

**Q.** For TCTAGCAGGCCAGAGGGTCAATCAAGAGGTACGG, which PBM binding z-score is on record?
**A.** 1.6

**Q.** For CCTGCTAAGTCATGGTCAGCTAATCTACAGTATG, which PBM binding z-score is on record?
**A.** -0.252

**Q.** For TAGCCCAGGTCATGGGCCAGTATACCACGCGAAC, which PBM binding z-score is on record?
**A.** 2.64

**Q.** Which PBM binding z-score does the source give for CAAACTAGGTCACCGGAAGGTCTAAGTCCGCATG here?
**A.** 3.1

**Q.** Which PBM binding z-score does the source give for AGAATGAGGTTATTCAGATCAGGGAATTGCGGTC here?
**A.** 2.7

**Q.** With CATAGCAGGCCAGGGTCACTCAAGCATTTCGCTT as the sequence, how does the PBM binding z-score read?
**A.** 2.92

**Q.** With TCTTGTAGAACAATAGAGGTTAAGAAAGTGCGCT as the sequence, how does the PBM binding z-score read?
**A.** 1.65

**Q.** GGAACGAGTGCAAAGTTGATAGCATCTGTCGACG was tested. Which PBM binding z-score did it give?
**A.** 1.49

**Q.** Which PBM binding z-score does the source give for CAAACTAGGTCAAGGTGAAAGTCGGTTTGTGCCA here?
**A.** 2.1

**Q.** CCTAGCAGGCCAATCTTGGTCACTCAAGGCTTGA was tested. Which PBM binding z-score did it give?
**A.** -0.601

**Q.** TGAAAGAGGTTATAAGATCAGGGAACGTTGCAAA was tested. Which PBM binding z-score did it give?
**A.** 0.894

**Q.** Which PBM binding z-score does the source give for TAGCCTAGGTGATGCGGGCCAGTATAGTGTCGGC here?
**A.** -0.796

**Q.** For TCATATAGGTAAAAGTTGAAAGTCGGTGTGGTAA, which PBM binding z-score is on record?
**A.** 1.21

**Q.** With TGAATGAGGTTAAAGATGAGGGAACGTGGCGTCG as the sequence, how does the PBM binding z-score read?
**A.** 1.48

**Q.** How did the PBM binding z-score turn out when CCTATTAGTTGACCATAAGTGCAACCGAAGCTCG was run?
**A.** 1.31

**Q.** How did the PBM binding z-score turn out when TAGCCTAGGTCATTCAGCGGCCAGTATAGAAAGC was run?
**A.** 2.62

**Q.** ACTATTAGTTGACTTAGGGCAACCGCTACGACGC was tested. Which PBM binding z-score did it give?
**A.** 0.319

**Q.** How did the PBM binding z-score turn out when TCATATAGGTAATACAGGTGAATGTCGGCATCTA was run?
**A.** 1.3

**Q.** TCATATTGGTAATACAGGTGAAAGTCGGCATCTA was tested. Which PBM binding z-score did it give?
**A.** 1.12

**Q.** ACAGACAGGTGATGAAGGTAAGTCAGGCTATCAT was tested. Which PBM binding z-score did it give?
**A.** -0.133

**Q.** How did the PBM binding z-score turn out when TCATATAGGTAAAGGTGAATGTCGAACGATATGA was run?
**A.** 0.919

**Q.** For ATCCAAAGGTCGTGAGGTGAGTATACAGAAAGGC, which PBM binding z-score is on record?
**A.** 3.91

**Q.** For CCTTACGGGTGACGAGGTTATAGCACGACGAGCG, which PBM binding z-score is on record?
**A.** 0.935

**Q.** For TCATATAGGTAAAAGGTGTAAGTCGGTGTGGTAA, which PBM binding z-score is on record?
**A.** 0.727

**Q.** How did the PBM binding z-score turn out when CCGACTGGGGCAGACAGGTTACCATACCATCCGG was run?
**A.** -0.343

**Q.** GCTTGTAGATCAAGGTCAAGAAAGACTAAGCTAA was tested. Which PBM binding z-score did it give?
**A.** 2.67

**Q.** How did the PBM binding z-score turn out when TAGCCTAGGTCATTCAGGGGCCATTATAGAAAGC was run?
**A.** 4.23

**Q.** ATCGAATGGTCGACGAGGTGAGTATACACCGTTT was tested. Which PBM binding z-score did it give?
**A.** 0.0601

**Q.** Which PBM binding z-score does the source give for GGAACGAGGGGATTCGAGTTGATAGCATGGCGAT here?
**A.** 0.173

**Q.** How did the PBM binding z-score turn out when CGTCCAAGGTCAGCAGCTCAGTGAAAGCGACGTG was run?
**A.** 2.09

**Q.** For GCTTGTAGATCTAGGTTAAGAAAGACTAAGCTAA, which PBM binding z-score is on record?
**A.** -0.392

**Q.** With CCTAATTGGTCAAGGTCACACACGCTATAGGTAC as the sequence, how does the PBM binding z-score read?
**A.** 4.03

**Q.** With CCGACTGGGGCAAGGTTACCATTACGCACAGCCA as the sequence, how does the PBM binding z-score read?
**A.** 0.00135

**Q.** How did the PBM binding z-score turn out when TAGCCTAAGTCAGATCGGGCCAGTATACGCTATA was run?
**A.** -0.662

**Q.** For CGTCCAAGGTCAGCATGTCAGTGAAAGCGACGTG, which PBM binding z-score is on record?
**A.** 2.49

**Q.** CTCGAAAGGTCGGTTGAGGTGAGTATGCGGATAA was tested. Which PBM binding z-score did it give?
**A.** 2.15

**Q.** With TTACCAAGGTGAAAGCTCGTTGATGCACGCCTTG as the sequence, how does the PBM binding z-score read?
**A.** -0.288

**Q.** For CGCCAAAGTTCAACTAAGGTAACGTAAAGCACGC, which PBM binding z-score is on record?
**A.** 4.9

**Q.** Which PBM binding z-score does the source give for TCTTGTAGATCAATAGAGGTTACGAAAGTGCGCT here?
**A.** 2.15

**Q.** Which PBM binding z-score does the source give for ATCTCTAGGGAACAAGTTCAGTGAAAGAGAGGAC here?
**A.** 1.48
